# Where “and” joins values, the source holds several entries; their conditions need not be identical. Equal values may be shown once. Results filed as inconclusive are left out. Entries that show only a call come without a potency. Calls of active or inactive are those of the source. Calls follow the shape of the dose curve; as a rule, active = well fitted cell-killing curve with a large enough effect in the repeat runs; inconclusive = weak or mixed curves, or effect the other way; inactive = flat fitted curve, though single readings scatter.
# Test: qHTS RealTime-Glo MT Cell Viability Assay in HepG2 cells - 0 hour (AID 1224889); also: nearly all actives have a fitted effect of over 50% in size
# Settings: RealTime-Glo luminescence; series mostly up to 76.8 µM
# Excerpt: U.S. Tox21 Program National Center for Advancing Translational Sciences [NCATS] NIH Chemical Genomics Center [NCGC] U.S. Environmental Protection Agency [EPA] National Institutes of Environmental Health Sciences [NIEHS] National Toxicology Program [NTP] U.S. Food and Drug Administration [FDA] Tox21 Assay Overview: Measure of cell viability is critical in the cell-base assay. Analysis of cell viability is necessary for the characterization of cell responses to cytotoxic drugs and environmental stress. A RealTime-Glo MT Cell Viability Assay to monitor cell viability in real time of continues cell culture during 40 hours of compound treatment was used to screen Tox21 10K library compounds in HepG2 cells. The RealTime-Glo MT Cell Viability Assay is a nonlytic, homogeneous, bioluminescent method to measure cell viability in real time using a simple, plate-based method. The assay involves adding NanoLuc luciferase and a cell-permeant prosubstrate to cells in culture. Viable cells reduce the proprietary prosubstrate to generate a substrate for NanoLuc luciferase. This substrate diffuses from cells into the surrounding culture medium, where it is rapidly used by the NanoLuc Enzyme to produce a luminescent signal. The signal correlates with the number of viable cells, making the assay well suited for cytotoxicity studies.
# Tox21 Assay Protocol Summary: The mixture of HepG2 cell suspension and reagents were dispensed at 600cells/6 ul/well in 1536-well tissue culture treated black solid bottom plates using a Multidrop dispenser. After the assay plates were incubated at a 37 C/5% CO2 incubator for 5 hours, 23 nL of compounds dissolved in DMSO, positive and negative controls was transferred to the assay plate by a pintool work station. The plates were incubated at 37 C for 40 hours. The luminescence intensity were measured at 0h, 8h, 16h, 24h, 32h and 40h time points using ViewLux plate reader during compound treatment.
Structure (SMILES),Potency,"activity change, negative = cytotoxicity"
O=[N+]([O-])c1ccc(/C=C/c2ccc([N+](=O)[O-])cc2S(=O)(=O)O)c(S(=O)(=O)O)c1,inactive,
O=S1(=O)CC=CC1,inactive,
CCCCCCCCCCCCOCCO,inactive,
COc1ccc(Nc2ccccc2)c(C)c1,inactive,
N[C@@H](Cc1cc(I)c(Oc2cc(I)c(O)c(I)c2)c(I)c1)C(=O)O,inactive,
C=C(C)C(=O)OCCOCCOCCOC(=O)C(=C)C,inactive,
O=C(O)CCCCCCCCCCC(=O)O,inactive,
CCCCCCCCCCCCc1ccccc1,inactive,
CCC(O)OCCCOC (stereo not given),inactive,
CCCC(C)=O,inactive,
O=C(O)c1ccccc1C(c1ccc(O)cc1)c1ccc(O)cc1,inactive,
CCCCCCOCCO,inactive,
O=C(OCCOCCOC(=O)c1ccccc1)c1ccccc1,inactive,
CSCCC=O,inactive,
CCN(CC)CCCC(C)Nc1ccnc2cc(Cl)ccc12 (stereo not given),,3.19% [at 6.97 µM] (inactive) and -4.4% [at 15.8 µM] (inactive)
c1c[nH]cn1,inactive,
CC(C)(N)CO,inactive,
O=C(O)c1cc(C(=O)O)cc(S(=O)(=O)O)c1,inactive,
CCCCCCCC(=O)OC,inactive,
CC1=C(C)S(=O)(=O)CCS1(=O)=O,inactive,

Structure (SMILES),Potency,"activity change, negative = cytotoxicity"
C[Si](O[Si](C)(C)C)O[Si](C)(C)C,inactive,
O=C(O)CC(C(=O)O)C(CC(=O)O)C(=O)O (stereo not given),inactive,
CC1CCC2CC1C2(C)C (stereo not given),inactive,
CCCCC(CC)CO (stereo not given),inactive,
CCC(O)OC(O)CC (stereo not given),inactive,
Cc1ccc(N(C)C)cc1,inactive,
OCCOCCOCCO,inactive,
CC(c1cc2ccccc2s1)N(O)C(N)=O (stereo not given),inactive,
FC(F)(F)c1ccc(Cl)c(Cl)c1,inactive,
Cc1ccc2oc(=O)ccc2c1,inactive,
O=P(OC(CCl)CCl)(OC(CCl)CCl)OC(CCl)CCl,inactive,
CCc1ccc(CCOc2ccc(CC3SC(=O)NC3=O)cc2)nc1 (stereo not given),inactive,
Fc1ccc(Br)cc1,inactive,
CCCCN(CCCC)CCCC,inactive,
COc1cc(Cc2cnc(N)nc2N)cc(OC)c1OC,inactive,
O=C(CC(C(=O)OC1CCCCC1)S(=O)(=O)O)OC1CCCCC1 (stereo not given),inactive,
O=S(=O)(O)c1ccc2ccccc2c1,inactive,
Oc1cccc2ccccc12,inactive,
Cc1ccc(S(N)(=O)=O)cc1,inactive,
NNc1nncc2ccccc12,inactive,

# — PubChem BioAssay (Tox21)
